# Source: PubChem BioAssay (National Center for Advancing Translational Sciences (NCATS))
# PTAP TSG101 blk: blocks PTAP/TSG101 interaction to inhibit HIV-1 budding | Q99816 | Fluorescence polarization, FITC-PTAP peptide / Tsg101 binding | Potency, µM (titrated, usually from 115 µM), most hits filed as inhibitors | 340,000 tested, under 10 active; active = well fitted inhibition curve with a large enough effect in the main read-out, with a control signal flat, not every such curve was filed as active; inconclusive = small, poorly fitted or top-dose-only effect, or effect the other way, or a change in a side signal; inactive = no such curve, though single readings can be large or run the other way
#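 Tsg101 binding domain (10 uM final) was mixed with compound and a FITC-labeled PTAP peptide (50 nM final) in HEPES pH 7.5 buffer with NaCl, Tween 20, EDTA and TCEP; fluorescence polarization was read after 20 min at r.t.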
# Vif-APOBEC3F blk: blocks the Vif interaction with APOBEC3F; HeLa A3F-eYFP + Vif (tagged APOBEC3F with the HIV-1 protein that degrades it), YFP fluorescence increase; Potency, µM (doses to about 46.1 µM); hit rate 0.2% among 390,000; note: nearly all actives have a fitted effect of over 65% in size
#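 HeLa cells stably expressing A3F-eYFP plus Vif, plated and incubated overnight at 37 deg C, then exposed to compounds overnight at 37 deg C. Blocked degradation read as raised yellow fluorescence (Ex 488/Em 500-530).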
# Akt phos inh: blocks phosphorylation of Akt; AID 651550; activity change, % for hits at 50 µM; hit rate 0.32% among 360,000; Neuro2A IGF-stimulated pAkt S473 HTRF, 20 min; active compounds read low; in the data active = activity change below about -80%; inconclusive = mostly about -51% to -80%
#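 Neuro2A cells (4,500/well, DMEM with 0.5% FBS) were treated with compound at a single 50 µM final concentration, stimulated with 6 nM IGF for 20 min at 37 °C, and lysed. Phospho-Akt Ser473 was read by HTRF as 665/615 ratio ×10^4.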
# ASM inhibitor: blocks human secretory acid sphingomyelinase; hit rate 0.006% among 340,000; Potency, µM (series often up to 57.5 µM), usual class: inhibitors; placental ASM, HMU-PC fluorogenic substrate, 60 min
#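 Human placenta-derived ASM preincubated with compound 10 min at room temperature, then reacted with 9 uM (final) fluorogenic HMU-PC substrate for 60 min at 37 C. Stop solution raises pH to 10; fluorescence read at Ex 386/Em 447 nm.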
# ALOX12 inh: ALOX12 (human) lipoxygenase inhibition; P18054; purified 12hLO, xylenol orange hydroperoxide absorbance; Potency, µM (titrated, usually from 108 µM), most hits filed as inhibitors; hit rate 1.1% among 580,000; AID 1671190
#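 Purified human 12hLO at 150 nM in 25 mM Hepes, 0.01% Triton X-100, pH 7.0, preincubated 15 min at room temperature with compound. Reaction started with 40 uM arachidonic acid, 30 min at room temperature. Hydroperoxide measured by Fe-xylenol orange, 573/405 nm absorbance ratio.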
# Vif-A3G inh: blocks the Vif interaction with human APOBEC3G; Q9HC16; HeLa A3G-eYFP + Vif (tagged APOBEC3G with the HIV-1 protein that degrades it), YFP fluorescence, overnight; Potency, µM (series often up to 46.1 µM), most hits filed as inhibitors; hit rate 0.076% among 410,000; AID 602310; note: nearly all actives have a fitted effect of over 60% in size
# Target sequence (Q9HC16 whole entry, looked up): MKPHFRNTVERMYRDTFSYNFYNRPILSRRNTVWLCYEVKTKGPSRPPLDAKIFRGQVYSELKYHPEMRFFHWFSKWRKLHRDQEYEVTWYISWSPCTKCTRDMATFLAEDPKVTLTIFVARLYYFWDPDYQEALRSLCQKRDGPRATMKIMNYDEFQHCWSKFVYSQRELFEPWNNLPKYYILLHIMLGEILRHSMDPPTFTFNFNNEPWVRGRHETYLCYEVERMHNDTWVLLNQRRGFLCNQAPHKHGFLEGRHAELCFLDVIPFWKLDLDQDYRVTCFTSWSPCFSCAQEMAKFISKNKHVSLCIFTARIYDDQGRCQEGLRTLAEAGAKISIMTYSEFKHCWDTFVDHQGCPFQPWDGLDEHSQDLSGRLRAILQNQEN
#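 Read-out is eYFP fluorescence (Ex 488/Em 500-530) from Vif-expressing HeLa A3G-eYFP cells; more signal means A3G escaped Vif-mediated degradation. Cells plated overnight, compound pinned in, incubated overnight at 37 deg C.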
# A number is an active result; . = inactive; ? = inconclusive; / = no result given; ! = a repeat was not active. An excerpt weighted towards active compounds, which were near 1.4% of everything screened. Unless noted, calls come from the whole dose curve; as a rule, active = well fitted curve in the direction sought with a large enough effect; inconclusive = small, poorly fitted or top-dose-only effect, or another doubt; inactive = no such curve, though single readings can be large; an effect the other way counts as inactive or inconclusive.
SMILES,PTAP TSG101 blk,Vif-APOBEC3F blk,Akt phos inh,ASM inhibitor,ALOX12 inh,Vif-A3G inh
CC(Cc1c[nH]c2ccccc12)NC(=O)C1CCN(c2nc(Cl)nc3nc[nH]c23)CC1 (stereo unspecified),/,/,/,/,.,/
O=C(/C=C/c1cccs1)Nc1scc(-c2ccccc2)c1C(=O)O,.,.,.,.,45µM,.
COc1ccc(C=O)cc1COc1cc(C)cc(C)c1,/,/,/,/,.,/
CC1CCCC(NC(=O)/C=C/c2cccc(C#N)c2)C1 (stereo unspecified),/,/,/,/,.,/
CC(C)n1nccc1N(CC(=O)Nc1ccc(C#N)cc1)S(=O)(=O)c1ccccc1,/,/,/,/,.,/
CCN(CC(C)C#N)C(=O)C1CCN(C(=O)c2ccc(Cl)cc2)CC1 (stereo unspecified),/,/,/,/,.,/
COc1cc(N2CCCC2)c(OC)cc1/C=C(/C#N)c1cccc(F)c1,.,?,.,.,/,5µM
CC(=O)Nc1ccc(CN2CCN(c3cc(Cl)ncn3)C(=O)C2)cc1,/,/,/,/,.,/
C=CCNC(=S)NC(=O)c1cc(Br)ccc1Cl,/,/,/,/,.,/
CC[N+](C)(CC)CC(C[N+](C)(CC)CC)OCc1ccccc1,/,/,/,/,14µM,/
S=c1[nH]cc2cnccn12,/,.,.,/,8.91µM,.
O=C(O)COc1ccc2cc(-c3ccc(OC(F)(F)F)cc3)c(=O)oc2c1,/,/,/,/,.,/
Cn1cc(C(=O)NCCNC(=O)c2cccs2)c2ccccc21,/,/,/,/,.,/
Cc1ccc(S(=O)(=O)Nc2ccc(Nc3ccccc3)cc2)cc1,.,.,.,.,17.8µM,.
CC(=O)NC(c1ccccc1)c1cc(Cl)c2cccnc2c1O (stereo unspecified),.,?,.,.,.,.
Cn1nc(CC(=O)Nc2ccc3c(c2)CCC3)c2ccccc2c1=O,.,.,-126%,.,.,.
COc1cc([N+](=O)[O-])cc(/C=C2/SC(=S)N(Cc3ccccc3)C2=O)c1O,.,.,.,.,15.8µM,.
O=S(=O)(c1ccc(=S)[nH]c1)N1CCN(Cc2ccccc2)CC1,.,.,.,.,40µM,.
CN(c1ccc(-c2csc(NC3CCCC3)n2)cc1)S(C)(=O)=O,/,/,/,/,15.8µM,/
CC#Cc1cc2c(cc1O)CCC1C2CCC2(C)C(O)CCC12 (stereo unspecified),.,.,.,.,45µM,?
CCN(C)c1cc2c(c3c1ccn3C)C1CCC2C1 (stereo unspecified),/,/,.,/,.,.
Cc1ccc(C(=O)NNC(=S)NC(=O)COc2ccccc2)cc1,.,.,.,.,?,.
COc1cccc(C2=Cc3ccc(F)cc3C(CC(C)=O)N2c2ccc(-c3cncnc3)cc2)c1 (stereo unspecified),/,/,.,/,32µM,/
N#C/C(N=Nc1ccccc1O)=N\Nc1ccccc1O,.,11µM,.,.,?,?
CN(Cc1ccccc1)c1cc2c(c3c1ccn3C)C1CCC2C1 (stereo unspecified),/,/,.,/,?,.
SMILES,PTAP TSG101 blk,Vif-APOBEC3F blk,Akt phos inh,ASM inhibitor,ALOX12 inh,Vif-A3G inh
Cc1ccccc1NC(=O)CSc1nccc(-c2ccc(OC(F)F)cc2)n1,/,/,/,/,.,/
O=C1NC(=Nc2ccc(O)cc2)S/C1=C/c1ccco1,.,.,.,.,?,11.2µM
COc1ccc(-n2nc3cc(C)c(N)c(Br)c3n2)cc1,.,.,.,.,28µM,.
Cc1ccc(SC2=C(N(C)C)C(=O)c3ccccc3C2=O)cc1,.,?,.,.,10µM,?
N#Cc1c(-c2ccccc2)nc(SCc2cccc(Cl)c2)[nH]c1=O,.,.,.,.,40µM,.
O=S1(=O)CCC(N=Cc2cc(Br)ccc2O)C1 (stereo unspecified),.,.,.,.,28.2µM,.
CCCN1C(=O)c2ccc(C(=O)Nc3nccs3)cc2C1=O,.,.,-111%,.,.,.
Cc1ccc(-n2nc3c(c2NC(=O)CC(C)C)CS(=O)C3)cc1 (stereo unspecified),.,.,.,.,39.8µM,.
O=C1/C(=C\c2ccc(O)cc2)SC(=S)N1Cc1ccccc1,.,11.2µM,.,?,?,.
CC(=O)NC(C(=O)Nc1ccc(SC2CCCC2)cc1)C(C)C (stereo unspecified),/,/,/,/,.,/
c1ccc(CCN2CCNc3cc(N4CCN(c5ccccn5)CC4)ncc3C2)cc1,/,/,/,/,.,/
